# 697 NFkB inh: inhibitors of PMA/ionomycin-induced NF-kB reporter, 697 cells, primary screen, B-cell NF-kB inhibitor project, cell-based, luminescence, uHTS; 697 B-cell NF-kB luciferase reporter, 16 h; inhibition, % at 4 µM; hit rate 0.33% among 330,000; AID 435022, 2010; in the data active means inhibition above about 35%
# Gli-Sufu antag: Gli-Sufu pathway antagonists, primary screen, luciferase luminescence, Sufu-KO-LIGHT cells, uHTS; Sufu-KO-LIGHT fibroblasts, Gli luciferase reporter luminescence; inhibition, % at 5 µM; hit rate 0.74% among 340,000; AID 588413, 2011;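 active means inhibition above about 55%, limit read from the data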;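 further: 0% = DMSO-treated cells and 100% = wells with medium but no cells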
# Jurkat NFkB inh: inhibitors of induced NF-kB luciferase reporter, primary screen, TCR NF-kB activation inhibitor project, cell-based, luminescence, uHTS; Jurkat, PMA/ionomycin-induced NF-kB luciferase reporter; inhibition, % at 4 µM; hit rate 0.53% among 330,000; AID 435003, 2010; in the data active means inhibition above about 50%
# Mdm2 MdmX PPI: inhibitors of human Mdm2-MdmX association, primary screen, cell-based, luminescence, split luciferase, SaOS-2, uHTS | SaOS-2 split-luciferase Mdm2/MdmX complementation | hit rate 3% among 330,000 | Protein Mdm4 (Homo sapiens) + E3 ubiquitin-protein ligase Mdm2 (Homo sapiens), … | inhibition, % at 8 µM | AID 485346, 2010;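 active means inhibition of at least 50% at 8 µM in the primary screen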
# Target sequence (O15151 whole entry, looked up): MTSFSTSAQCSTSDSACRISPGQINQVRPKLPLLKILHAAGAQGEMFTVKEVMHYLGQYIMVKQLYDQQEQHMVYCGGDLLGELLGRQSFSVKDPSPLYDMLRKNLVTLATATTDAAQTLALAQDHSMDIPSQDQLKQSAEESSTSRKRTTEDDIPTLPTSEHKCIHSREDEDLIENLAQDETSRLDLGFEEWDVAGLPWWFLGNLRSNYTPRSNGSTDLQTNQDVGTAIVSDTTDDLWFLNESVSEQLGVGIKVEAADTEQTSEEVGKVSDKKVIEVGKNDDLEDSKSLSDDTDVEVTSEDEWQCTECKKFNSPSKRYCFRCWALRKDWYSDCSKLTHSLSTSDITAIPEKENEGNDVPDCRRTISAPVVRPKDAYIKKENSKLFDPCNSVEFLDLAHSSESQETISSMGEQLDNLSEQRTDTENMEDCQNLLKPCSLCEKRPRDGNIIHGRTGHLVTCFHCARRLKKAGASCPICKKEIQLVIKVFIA
# Target sequence (Q00987 whole entry, looked up): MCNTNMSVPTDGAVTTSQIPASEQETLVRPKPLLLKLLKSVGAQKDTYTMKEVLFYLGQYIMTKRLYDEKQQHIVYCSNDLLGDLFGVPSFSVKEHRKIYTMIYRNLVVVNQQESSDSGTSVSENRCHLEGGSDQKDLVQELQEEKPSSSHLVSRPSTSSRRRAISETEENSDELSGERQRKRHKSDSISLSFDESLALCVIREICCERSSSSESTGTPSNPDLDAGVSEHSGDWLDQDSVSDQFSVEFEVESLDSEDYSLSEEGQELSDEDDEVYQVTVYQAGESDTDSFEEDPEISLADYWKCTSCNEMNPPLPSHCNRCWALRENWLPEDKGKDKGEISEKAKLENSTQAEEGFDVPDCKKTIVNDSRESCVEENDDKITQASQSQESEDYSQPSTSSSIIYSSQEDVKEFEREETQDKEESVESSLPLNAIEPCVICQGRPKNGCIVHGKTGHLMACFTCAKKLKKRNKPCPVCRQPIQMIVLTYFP
# Beta cell apopt: inhibitors of cytokine-induced beta cell apoptosis, primary screen, luminescence | INS-1E cytokine-induced death, ATP luminescence, 48 h; percent of positive-control rescue, neutral wells zero | protection from apoptosis, % (no concentration beside the values) | hit rate 0.8% among 300,000;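 active means Every replicate reaches about 75%, or at least half do and their mean reaches it too, limit read from the data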;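 further: 0% = cytokine-treated negative control wells and 100% = positive control rescue; higher means more ATP so stronger rescue from cytokine killing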
# Mdm2-MdmX conf: Mdm2-MdmX complex disruptors, retested hits, confirmation, luminescence, single concentration | shares compounds with Mdm2 MdmX PPI | Mdm2-MdmX binding, luminescent assay | inhibition, % at 8 µM | hit rate 55% among 10,000 | AID 489028, 2010; in the data active means inhibition above about 40%
# FLuc counter: full-length luciferase signal inhibition, confirmation, counter-screen for Mdm2/MdmX interaction inhibitor project, cell-based, single concentration, SaOS-2; shares compounds with Mdm2 MdmX PPI; SaOS-2 full-length luciferase counterscreen, luminescence; inhibition, % at 8 µM; hit rate 77% among 6,200; AID 504607, 2011;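 active means mean inhibition at 8 µM reaching about 37%, which flags the compound as non-specific, limit read from the data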;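 further: p53-null SaOS-2 cells with luciferase driven by a doxycycline-inducible promoter; compound on cells about two nights before reading with doxycycline added after day one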
# * marks the source's active call; other numbers are inactive results; / = no result given. This is a sample that favours compounds with a hit; in the whole collection about 4% have one here.
SMILES,697 NFkB inh,Gli-Sufu antag,Jurkat NFkB inh,Mdm2 MdmX PPI,Beta cell apopt,Mdm2-MdmX conf,FLuc counter
Cc1cc(Nc2cc(Cl)nc(Sc3ccc(NC(=O)C4CC4)cc3)n2)n[nH]1,-26,3,-14,69*,-7,51*,52*
O=C(Nc1nc(-c2ccccc2)cs1)C1CCCN(S(=O)(=O)c2cccc([N+](=O)[O-])c2)C1 (centres undefined),16,2,8,42,/,/,/
COc1ccc(COc2ccsc2C(=O)Nc2ccc(Cl)c(Cl)c2)cc1,2,3,-12,76*,-5,7,/
CCN1CCCC1CNC(=O)C1CCN(C(=O)c2cc3sccc3n2Cc2ccc(F)cc2)CC1 (centres undefined),-8,21,4,30,-9,/,/
CCC(=O)Nc1nonc1-c1nc2ccccc2n1CCC(C)C,-13,-9,9,50*,-19,56*,56*
Cc1ccccc1Cn1c(CN2CCN(c3ccc(F)cc3)CC2)nc2c1c(=O)n(C)c(=O)n2C,-62,/,-1,62*,8,28,/
CCOc1ccc(-n2cc(-c3ccccc3)c3c(N4CCOCC4)ncnc32)cc1,16,14,32,74*,14,65*,83*
CCC(=O)Nc1ccc(Nc2nc(C)c([N+](=O)[O-])c(Nc3ccc(NC(=O)CC)cc3)n2)cc1,-13,25,18,64*,/,74*,80*
Cc1ccc(NC(=S)N(CCCN2CCCC2)Cc2cccn2Cc2ccc(Cl)cc2)cc1C,-3,-10,-26,58*,27,37,/
C/C(=N\NC(=O)c1c[nH]c2ccccc12)c1ccccn1,-119,-58,-52,39,17,/,/
CC1=NOC(=O)/C1=C\c1ccc(-c2ccc(Br)cc2)o1,/,-7,/,/,/,/,/
CCC[C@@H]1C[C@@]1(CCC)[C@@H](NP(=O)(c1ccccc1)c1ccccc1)c1ccc(C(=O)OC)cc1,16,7,12,75*,/,39,73*
COc1ccc(C(=O)NC2CCCc3c2cnn3-c2cccc(C)c2C)o1 (centres undefined),-230,43,0,74*,15,48*,46*
COc1ccc(-c2ccc3c(c2)S(=O)(=O)c2cccc(C(=O)NC4CC4)c2C3=O)cc1OC,13,-8,8,72*,-4,52*,46*
Cc1ccc(C(=O)C[n+]2ccc(Cc3ccccc3)cc2)cc1,-16,-16,19,52*,61,44*,63*
CC(C)C[C@H](NC(=O)c1nc[nH]c1C(=O)NCC(=O)OCc1ccccc1)C(=O)OCc1ccccc1,14,-4,1,1,-6,/,/
CCc1nnc(NC(=O)CSc2nnc(C)c(=O)n2N)s1,9,7,7,4,-5,/,/
C=CC1CN(C(=O)OCC(Cl)(Cl)Cl)C2CC3c4ccc(OC)cc4NC3C3CC1C2CO3 (centres undefined),12,0,15,57*,5,-5,/
CC/C(=N\Nc1ccccc1[N+](=O)[O-])c1ccc(O)cc1,-50,14,5,19,/,/,/
O=C(CCN1C(=O)/C(=C\c2cccs2)SC1=S)NC1=NCCS1,-3,16,13,24,0,/,/
O=C(CSc1nc2c(oc3ccccc32)c(=O)n1CC1CCCO1)NCc1ccccc1 (centres undefined),1,1,11,66*,13,17,/
C1CCCC(NC2=NCCO2)CCC1,-34,1,-67,-1,-5,/,/
O=C(/C=C/c1cccs1)c1cc(Br)ccc1OC(=O)N1CCOCC1,-2,-4,5,53*,5,17,/
COC(=O)C1=C(C(=O)OC)[C@@H]2N(Cc3ccccc3)c3ccccc3[C@@]23C[C@@H](C(=O)OC)N(C(=O)c2cccs2)C3=N1,11,0,7,60*,-5,21,/
O=C(c1ccc(S(=O)(=O)Cc2ccccc2Cl)c([N+](=O)[O-])c1)N1CCOCC1,34,-7,20,51*,-44,42*,49*
SMILES,697 NFkB inh,Gli-Sufu antag,Jurkat NFkB inh,Mdm2 MdmX PPI,Beta cell apopt,Mdm2-MdmX conf,FLuc counter
CCc1nnc(NC(=O)CCC(=O)Nc2ccc(C)cc2)s1,-17,-10,-14,15,-7,/,/
CCN(CC)CCSc1nc2ccccc2c(=S)n1-c1ccccc1,3,22,12,51*,16,34,94*
O=C(Nc1nnc(SCc2ccc(F)cc2)s1)c1ccccn1,-45,50,7,82*,/,69*,41*
CCCNC(=O)CS(=O)(=O)c1ccccc1,17,-4,20,14,-5,/,/
CC(NC(=S)NNS(=O)(=O)c1cccc([N+](=O)[O-])c1)c1ccccc1 (centres undefined),3,6,9,7,/,/,/
COc1ccc(-n2nc(C#N)c(Cl)cc2=O)cc1,4,19,21,100*,/,100*,53*
CCCCC(=O)NC(c1ccccc1)c1ccc2cccnc2c1O (centres undefined),-10,-26,42,72*,99*,88*,50*
Cc1cccc(NC(=O)CSCC(=O)Nc2ccc(S(=O)(=O)N3CCCC3)cc2)c1,3,0,-5,-11,4,/,/
CC(=O)NC(c1cccc([N+](=O)[O-])c1)c1ccc2cccnc2c1O (centres undefined),-21,/,49,77*,97*,81*,24
c1ccc(Cc2nnc(N3CCCCC3)c3ccccc23)cc1,-11,5,8,33,5,/,/
O=C(NCCc1c[nH]c2ccccc12)/C(=C\c1cccnc1)NC(=O)c1ccccc1Br,8,-9,-1,17,5,/,/
O=C(NCCCN1CCOCC1)C(=O)N/N=C/c1ccccc1,18,-9,3,6,-1,/,/
C/C(=N\NC(=O)c1nnn(-c2nonc2N)c1CN1CCCCC1)c1ccccc1O,8,13,-5,51*,28,47*,44*
O=C(CSc1n[nH]c(-c2ccccn2)n1)Nc1cccc(Cl)c1,9,-3,-1,60*,0,53*,40*
Nc1nonc1-n1nnc(C(=O)N/N=C/c2cc(Cl)ccc2O)c1CN1CCCCCC1,-20,/,4,68*,91*,56*,32
O=C(O)Cc1cc(I)c(Oc2ccc(O)c(I)c2)c(I)c1,-22,/,-10,53*,-3,7,/
O=C(NCC1CCCO1)C1CC(=O)N(c2ccc(Cl)cc2)C1 (centres undefined),8,-4,13,18,-1,/,/
COc1cc(C(=O)N/N=C/c2ccc(OC(=O)c3ccccc3Cl)c(OC)c2)ccc1O,-19,2,-11,17,-3,/,/
Cc1ccc(CS(=O)(=O)Cc2ccc(C(=O)NCCc3ccccc3)o2)cc1,-6,-10,-6,19,-6,/,/
Cc1cc(C)c2sc(N(CCCN(C)C)C(=O)c3ccc(S(=O)(=O)N(C)C4CCCCC4)cc3)nc2c1,1,28,11,97*,/,48*,79*

# Screens (PubChem BioAssay)
